# Measurements reported in PubChem BioAssay (EPA / NIEHS).
# Records with an inconclusive call do not appear. Calls of active or inactive are those of the source. The calls were made as follows, unless noted: active = hit-call score of the fitted dose curve at least 0.9, where 1 is the maximum; inconclusive = response in the unintended direction; inactive = score below 0.9.
# What was measured:
# [1] = CCTE_Padilla_ZF_144hpf_TERATOSCORE: (Legacy) CCTE's 144 Hour Post-fertilization zebrafish Assay Teratoscore, Padilla Lab (AID 2283679; active = hit-call score of the fitted dose curve at least 0.9, where 1 is the maximum; inactive = score below 0.9;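 as to AC50: zebrafish embryos with chorions exposed by immersion from 6-8 hpf to 5 dpf with daily renewal; teratogenicity score from eye scoring of death hatching and malformations at 144 hpf; higher score means more developmental defects relative to DMSO baseline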)
# Method in brief: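 Larvae scored by eye at 144 hpf for death, hatching and malformations after a day in clean Hanks'. Before that, daily-renewed exposure at 80 uM (0.4% DMSO, 26C) from roughly 6-8 hpf through 5 dpf, 4 embryos per chemical.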
# [2] = STM_H9_OrnithineISnorm_perc: Stemina devTOX quickPredict H9 human embryonic stem cell (hESC)-based Assay for Ornithine (ORN) Metabolite Biomarker, Normalized (AID 2283712; active = hit-call score of the fitted dose curve at least 0.9, where 1 is the maximum; inactive = score below 0.9;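 also: ornithine released into spent medium during last day measured by mass spectrometry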)
# Method in brief: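 Metabolite endpoint from spent media of pluripotent H9 cells treated 72 h with daily re-feeding; ornithine measured by UPLC-HRMS against its 13C spike-in and referenced to the median 0.1% DMSO vehicle response.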
# [3] = STM_H9_CystineISnorm_perc: Stemina devTOX quickPredict H9 human embryonic stem cell (hESC)-based Assay for Cystine (CYSS) Metabolite Biomarker, Normalized (AID 2283713; active = hit-call score of the fitted dose curve at least 0.9, where 1 is the maximum; inactive = score below 0.9)
# Method in brief: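 Normalized cystine level in conditioned medium from the final 24h of a 72h treatment of pluripotent H9 cells (daily media and compound renewal). Quantified by UPLC-HRMS with C13-labeled internal standard; scaled to median of 0.1% DMSO vehicle wells.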
# [4] = CEETOX_H295R_MTT_cell_viability: Viability Assessment in the CeeTox HT-H295R MTT Assay (AID 2283718; active = hit-call score of the fitted dose curve at least 0.9, where 1 is the maximum; inactive = score below 0.9;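 as to AC50: curve fitted both ways so AC50 may mark viability loss or gain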)
# Method in brief: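 Human H295R adrenal cells, prestimulated 48 h with 10 uM forskolin, were exposed 48 h to chemicals in 0.1% DMSO. Viability was measured in the same wells by MTT (0.5 mg/ml, 4 h, 37 C), absorbance 570/650 nm, as percent of controls.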
# [5] = biological target: Luciferin 4-monooxygenase (Photinus pyralis) (UniProt P08659); assay: CCTE_Simmons_QuantiLum_inhib_2: CCTE's Firefly Luciferase Inhibition Assay, Simmons Lab (AID 2283767);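 as to AC50: potency for inhibitors that lower luciferase luminescence relative to DMSO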
# Method in brief: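 Eight-point titrations of each chemical, 5 nM–87.5 uM final in 0.5% DMSO, were run in three biological replicates against recombinant luciferase for 30 min at 37C. Bioluminescence signal loss, read on reagent injection, gave the inhibition endpoint.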
# [6] = system: chicken Androgen Receptor (AR), gene 422165; assay: ATG_chAR_XSP1: Attagene TRANS-FACTORIAL Multi-Species (XSP1) HepG2 Assay for chicken Androgen Receptor (AR) (AID 2283768)
# Method in brief: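 Reporter mRNA read by RT-PCR with fluorescent labelling and capillary electrophoresis 24 h after chemical dosing of transiently transfected HepG2 cells. Chicken AR-Gal4 chimera, partially stimulated with 3 nM 6-alpha-fluorotestosterone; activity fitted upward relative to DMSO.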
# [7] = biological target: zebrafish Estrogen Receptor (ESR1), esr1 (gene 259252) (UniProt P57717); assay: ATG_zfER1_XSP1: Attagene TRANS-FACTORIAL Multi-Species (XSP1) HepG2 Assay for zebrafish Estrogen Receptor (ESR1) (AID 2283772)
# Method in brief: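 Trans-activation readout: transfected zebrafish ER-Gal4 drives a UAS reporter in human HepG2 liver cells. After 24 h compound exposure (medium containing 3 nM 6-alpha-fluorotestosterone), induced reporter transcripts were quantified by RT-PCR with capillary electrophoresis, relative to DMSO.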
# [8] = system: zebrafish Estrogen Receptor (ESR2B), gene 317733; assay: ATG_zfER2b_XSP1: Attagene TRANS-FACTORIAL Multi-Species (XSP1) HepG2 Assay for zebrafish Estrogen Receptor (ESR2B) (AID 2283773)
# Method in brief: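 Multiplexed TRANS format in transfected HepG2 liver cells, chimeric NR-Gal4 from zebrafish ESR2B. 24 h dosing; medium contains 3 nM 6-alpha-fluorotestosterone. mRNA induction by RT-PCR/CE, positive direction vs DMSO.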
# [9] = Tanguay_ZF_120hpf_ActivityScore_legacy: (Legacy) Oregon State University Tanguay Lab 120 Hour Post-fertilization zebrafish Assay Score for Activity (AID 2283742);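 as to AC50: dechorionated Tropical 5D wild-type zebrafish embryos held singly per well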
# Method in brief: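 Dechorionated 5D embryos, one per well, static exposure 6–120 hpf, 28C, sealed and dark; final DMSO 0.64% (vol/vol). Brightfield binary scoring of mortality plus 18 endpoints; gain-of-signal fit versus DMSO baseline.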
# [10] = ArunA_CellTiter_hNC: Viability Assessment in the ArunA Biomedical's Oris Neural Crest (hNC) Cell Migration Assay (AID 2283752)
# Method in brief: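 Cytotoxicity endpoint run alongside the migration assay: neural crest cells on Matrigel, 60,000 per well, preincubated 16 h at 37C, treated 72 h; CellTiter Aqueous One signal loss relative to DMSO.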
# [11] = ArunA_CellTiter_hNP: Viability Assessment in the ArunA Biomedical's Oris Neural Crest (hNC) Cell Migration Assay (AID 2283753)
# Method in brief: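 Viability read with CellTiter 96 Aqueous One after 72 h chemical exposure of human hNP1 neuroprogenitors, which were plated on Matrigel in LIF/bFGF medium 16 h beforehand. Endpoint fitted in positive direction relative to DMSO.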
# [12] = ArunA_Migration_hNP: ArunA Biomedical's Oris Neuroprogenitor (hNP) Cell Migration Assay (AID 2283754)
# Method in brief: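 Readout is calcein-AM fluorescence (ex494/em517) of cells migrating into the detection zone, relative to DMSO. hNP1 cells (H9-derived) grown on Matrigel behind stoppers 16 h, then stoppers pulled and chemical applied 72 h; cytochalasin D as control.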
# [13] = ArunA_Migration_hNC: ArunA Biomedical's Oris Neural Crest (hNC) Cell Migration Assay (AID 2283755)
# Method in brief: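 Calcein-AM fluorescence (ex494 nm/em 517 nm) in the stopper-defined detection zone quantifies migration of hNC cells after 72 h chemical exposure; 60,000 cells/well plated on Matrigel with LIF and bFGF, 16 h pre-incubation. DMSO baseline.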
# [14] = ArunA_NOG_NucleusCount: ArunA Biomedical's Neurite Outgrowth (NOG) Assay for Nucleus Count (AID 2283756)
# Method in brief: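 Viable neuron count, from Hoechst nuclei passing size and intensity gates, imaged at 20x on differentiated H9-derived human neurons. Exposure lasted 48 h from seeding; activity was scored relative to DMSO.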
# [15] = ArunA_NOG_NeuriteLength: ArunA Biomedical's Neurite Outgrowth (NOG) Assay for Neurite Length (AID 2283757)
# Method in brief: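 Total neurite length per neuron, from traced βIII-tubulin-labelled processes longer than 10 um on viable Hoechst-gated cells, was scored as decrease from DMSO. Cells were hESC (H9)-derived neurons given 48 h chemical exposure immediately after seeding.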
# [16] = ArunA_NOG_NeuritesPerNeuron: ArunA Biomedical's Neurite Outgrowth (NOG) Assay for Neurites Per Neuron (AID 2283758)
# Method in brief: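 Differentiated human H9-derived neurons exposed to chemicals for 48 h from seeding, then stained with Hoechst and βIII-tubulin/DyLight 488. Automated imaging counted neurites (processes >10 um) per valid neuron; loss of signal versus DMSO scored.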
# [17] = system: zebrafish Androgen Receptor (AR), gene 100005148; assay: ATG_zfAR_XSP1: Attagene TRANS-FACTORIAL Multi-Species (XSP1) HepG2 Assay for zebrafish Androgen Receptor (AR) (AID 2283771)
# Method in brief: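 Gain-of-signal versus DMSO was measured as reporter transcripts quantified by RT-PCR, fluorescent labelling and capillary electrophoresis after 24 h chemical exposure. The cells were HepG2 expressing a chimeric zebrafish AR-GAL4, co-stimulated with 3 nM 6-alpha-fluorotestosterone.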
# [18] = ArunA_NOG_BranchPointsPerNeurite: ArunA Biomedical's Neurite Outgrowth (NOG) Assay for Branch Points Per Neurite (AID 2283759)
# Method in brief: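 Automated image analysis traced neurites (processes >10 um) from valid cell bodies after Hoechst and βIII-tubulin staining. hNN cells from H9 embryonic stem cells, 48 h exposure. Fitted bidirectionally against DMSO.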
# [19] = system: Thyroperoxidase (TPO), gene 445522; assay: CCTE_Simmons_GUA_TPO: CCTE's Guaiacol Assay for Thyroperoxidase (TPO) Inhibition, Simmons Lab (AID 2283750)
# Method in brief: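 Porcine thyroid microsomes (25 ug) in 200mM potassium phosphate, preincubated 30 s at 37C with compound (8 concentrations, 5 nM–87.5 uM) and 35mM guaiacol; 1mM H2O2 starts reaction. Absorbance change at 450nm over first 80 s; loss of signal versus DMSO, three replicates.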
# Chain of Luciferin 4-monooxygenase (Photinus pyralis) (P08659 whole entry, looked up): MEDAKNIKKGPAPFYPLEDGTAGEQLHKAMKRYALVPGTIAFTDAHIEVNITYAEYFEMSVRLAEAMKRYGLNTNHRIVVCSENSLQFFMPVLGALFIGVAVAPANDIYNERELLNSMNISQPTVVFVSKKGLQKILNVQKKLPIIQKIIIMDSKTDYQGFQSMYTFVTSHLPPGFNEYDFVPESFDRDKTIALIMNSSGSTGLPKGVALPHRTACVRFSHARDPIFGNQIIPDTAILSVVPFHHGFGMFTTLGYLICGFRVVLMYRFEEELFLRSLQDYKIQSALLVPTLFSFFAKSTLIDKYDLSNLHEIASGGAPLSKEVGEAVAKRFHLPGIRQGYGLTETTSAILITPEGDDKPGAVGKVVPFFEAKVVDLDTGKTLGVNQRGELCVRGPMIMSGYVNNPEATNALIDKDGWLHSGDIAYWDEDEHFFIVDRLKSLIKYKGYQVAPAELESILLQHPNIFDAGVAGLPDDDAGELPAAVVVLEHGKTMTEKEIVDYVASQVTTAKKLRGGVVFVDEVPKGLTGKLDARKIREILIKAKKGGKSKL
# Chain of zebrafish Estrogen Receptor (ESR1), esr1 (gene 259252) (P57717 whole entry, looked up, the tested form may be a part): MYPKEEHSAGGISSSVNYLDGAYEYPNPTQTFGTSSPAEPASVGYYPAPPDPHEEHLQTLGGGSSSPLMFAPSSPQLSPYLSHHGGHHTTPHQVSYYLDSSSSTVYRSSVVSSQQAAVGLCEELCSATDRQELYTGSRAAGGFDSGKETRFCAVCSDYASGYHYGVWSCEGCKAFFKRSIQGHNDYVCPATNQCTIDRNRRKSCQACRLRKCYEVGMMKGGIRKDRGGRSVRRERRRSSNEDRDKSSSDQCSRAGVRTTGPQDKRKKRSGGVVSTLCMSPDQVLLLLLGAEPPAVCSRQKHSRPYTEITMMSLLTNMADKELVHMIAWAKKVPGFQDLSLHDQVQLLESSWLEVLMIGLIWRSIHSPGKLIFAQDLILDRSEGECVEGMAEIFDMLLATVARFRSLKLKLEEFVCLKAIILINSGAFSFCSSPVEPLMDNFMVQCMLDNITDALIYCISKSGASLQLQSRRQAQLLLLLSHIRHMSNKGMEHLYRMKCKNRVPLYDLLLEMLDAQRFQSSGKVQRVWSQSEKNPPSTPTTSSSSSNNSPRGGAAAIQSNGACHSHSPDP
smiles,measurement,setting,value
CCC12COCN1COC2,outcome,[1],inactive
CCCCOC(=O)c1ccccc1C(=O)OCc1ccccc1,AC50,[1],1.55 µM (active)
same,outcome,[2],inactive
same,AC50,[3],32.6 µM (active)
same,outcome,[4],inactive
same,outcome,[5],inactive
same,outcome,[6],inactive
same,AC50,[7],26.6 µM (active)
same,AC50,[8],6.82 µM (active)
Oc1ccc2ccc3cccc4ccc1c2c34,AC50,[1],15.2 µM (active)
same,outcome,[2],inactive
same,outcome,[3],inactive
same,outcome,[4],inactive
same,AC50,[9],47.4 µM (active)
same,AC50,[10],14.7 µM (active)
same,AC50,[11],25.8 µM (active)
same,AC50,[12],50 µM (active)
same,AC50,[13],13.9 µM (active)
same,outcome,[14],inactive
same,outcome,[15],inactive
same,outcome,[16],inactive
same,AC50,[5],48 µM (active)
CCC[CH2][Sn]([Cl])([CH2]CCC)[CH2]CCC,AC50,[1],0.0309 µM (active)
same,AC50,[2],0.519 µM (active)
same,AC50,[3],0.546 µM (active)
same,AC50,[9],0.317 µM (active)
same,AC50,[6],0.334 µM (active)
same,outcome,[17],inactive
same,outcome,[8],inactive
Clc1ccc(Cl)c(Cl)c1,outcome,[1],inactive
same,outcome,[2],inactive
same,outcome,[3],inactive
same,outcome,[10],inactive
same,outcome,[12],inactive
same,outcome,[14],inactive
same,outcome,[16],inactive
same,outcome,[18],inactive
CCCCCCCCn1sccc1=O,AC50,[1],0.523 µM (active)
same,AC50,[2],43 µM (active)
same,AC50,[3],11.5 µM (active)
ClC1=C(Cl)C2(Cl)C3C(Cl)C=CC3C1(Cl)C2(Cl)Cl (configuration not stated),AC50,[1],3.23 µM (active)
O=Cc1ccco1,outcome,[1],inactive
C[N+](C)(C)CC1CO1 (configuration not stated),AC50,[2],21 µM (active)
same,AC50,[3],11 µM (active)
CCCCC(CC)COC(=O)c1ccc(C(=O)OCC(CC)CCCC)c(C(=O)OCC(CC)CCCC)c1 (configuration not stated),outcome,[9],inactive
same,outcome,[5],inactive
c1ccc2c(c1)-c1cccc3cccc-2c13,outcome,[4],inactive
same,outcome,[9],inactive
CC(C)(O)c1cnn2c(-c3ccc(F)c(-c4c(F)cccc4C#N)c3)cnc2n1,outcome,[4],inactive
CCN(CC)N=O,outcome,[2],inactive
same,outcome,[3],inactive
same,outcome,[9],inactive
c1ccc(N=Nc2ccccc2)cc1,outcome,[4],inactive
O=[N+]([O-])C(Br)(CO)CO,outcome,[9],inactive
CC(C)N(Cc1ccccc1)C(=O)C(C)(C)C,outcome,[4],inactive
CC(C)(C)OOC(=O)c1ccccc1,outcome,[9],inactive
CCCSC(=O)N(CCC)CCC,outcome,[9],inactive
c1ccc2c(c1)oc1ccccc12,outcome,[9],inactive
N#CC(Br)(Br)C(N)=O,outcome,[9],inactive
same,outcome,[5],inactive
Nc1ccc([N+](=O)[O-])cc1,outcome,[9],inactive
[As]#[In],outcome,[4],inactive
CC(C)(C)OOC(C)(C)CCC(C)(C)OOC(C)(C)C,outcome,[9],inactive
CN(C)c1ccccc1,AC50,[19],23.7 µM (active)
same,outcome,[5],inactive
Nc1ccc(Cc2ccc(N)cc2)cc1,AC50,[4],2.04 µM (active)
same,outcome,[9],inactive
same,AC50,[19],0.352 µM (active)
same,outcome,[5],inactive
Cc1ccc(N=C=O)cc1N=C=O,outcome,[4],inactive
same,outcome,[9],inactive
same,AC50,[5],22.6 µM (active)
CN(C)c1ccc(C(=O)c2ccc(N(C)C)cc2)cc1,AC50,[1],0.544 µM (active)
same,AC50,[5],11.6 µM (active)
Cc1ccc(N)cc1,AC50,[2],61.2 µM (active)
same,AC50,[3],23.1 µM (active)
same,outcome,[9],inactive
same,outcome,[5],inactive
CN(C)C(=O)Nc1ccc(Cl)cc1,outcome,[2],inactive
same,outcome,[3],inactive
same,outcome,[5],inactive
Oc1ccccc1Cl,outcome,[9],inactive
same,outcome,[5],inactive
CN(C)[C@@H]1C(=O)C(C(N)=O)=C(O)[C@@]2(O)C(=O)C3=C(O)c4c(O)cccc4[C@@](C)(O)[C@H]3C[C@@H]12,outcome,[9],inactive
same,AC50,[19],117 µM (active)
same,outcome,[5],inactive
CS(=O)(=O)NC(=O)c1cc(Oc2ccc(C(F)(F)F)cc2Cl)ccc1[N+](=O)[O-],AC50,[1],0.128 µM (active)
same,outcome,[9],inactive
CNC(=O)Oc1cccc2c1OC(C)(C)C2,outcome,[2],inactive
same,outcome,[3],inactive
same,AC50,[4],1.52 µM (active)
same,outcome,[9],inactive
O=P(OCCCl)(OCCCl)OCCCl,outcome,[2],inactive
same,outcome,[3],inactive
same,outcome,[4],inactive
same,outcome,[10],inactive
same,outcome,[12],inactive
same,outcome,[13],inactive
same,outcome,[15],inactive
same,outcome,[16],inactive
same,outcome,[18],inactive
O=C1CCCO1,outcome,[2],inactive
same,outcome,[3],inactive
same,outcome,[9],inactive
N#CC(Br)Br,outcome,[1],inactive
same,outcome,[9],inactive
C=CCc1ccc2c(c1)OCO2,outcome,[4],inactive
same,outcome,[5],inactive
ClCCOCCCl,outcome,[9],inactive
COC(=O)c1ccccc1N,outcome,[1],inactive
same,outcome,[9],inactive
same,outcome,[5],inactive
Nc1ccc(Oc2ccc(N)cc2)cc1,AC50,[2],59.5 µM (active)
same,outcome,[3],inactive
same,outcome,[4],inactive
same,AC50,[19],0.366 µM (active)
OCCCl,outcome,[9],inactive
O=C(N[C@H](c1ccccc1)[C@@H]1CN2CCC1CC2)c1c(Cl)ccc(C(F)(F)F)c1Cl,AC50,[1],50.8 µM (active)
same,AC50,[9],28.3 µM (active)
CCOc1cccc(C2(N3CCN(c4ccccc4)CC3)CCC(C)CC2)c1 (configuration not stated),outcome,[4],inactive
same,outcome,[9],inactive
OCCOCCO,outcome,[1],inactive
same,outcome,[9],inactive
c1ccc(NNc2ccccc2)cc1,outcome,[9],inactive
same,AC50,[5],20.4 µM (active)
Nc1cc(Cl)cc(C(=O)O)c1Cl,outcome,[1],inactive
same,outcome,[5],inactive
